The results in this text go back to PubChem BioAssay.

Calls of active or inactive are those of the source.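 Rule for the calls, unless noted: active = compound raises insulin release from rat beta cells at 5 mM glucose, no numeric limit stated; inactive = the rest.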

Assay [1] in a line: Wnt pathway potentiators raising nuclear beta-catenin – imaging, WNT3A-conditioned medium, mouse C2C12, NPC library, primary screen (AID 1117326; in the data active = nuclear beta-catenin stimulation mostly above about 4.2%, no sharp cut-off; inactive = mostly below about 10%; note: reference of the scale not given here). The following applies: stronger effect = higher value.
Assay [2] in a line: stimulators of insulin release from INS-1E, primary screen, cell-based, 5 mM glucose, NPC library (AID 1117329). Note: reference of the scale not given here. The following applies: rat INS-1E insulin secretion, at 10 µM, stronger effect = higher value.
Assay [3] in a line: growth inhibition of GSK3B-pretreated HCT116 cells – cell-based, CellTiter-Glo, 0.2 to 20 µM (AID 1117336;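 active = compounds lowering colon cancer cell viability after pretreatment blocking the GSK3B kinase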). The following applies: HCT116 viability after GSK3B inhibitor, at 20 µM, stronger effect = higher value.
Assay [4] is described as follows: inhibition of endothelial tube formation, primary screen, imaging, VEGF stimulated, CD31 staining, tube area, NPC library (AID 1117340;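 active = compound that reduces growth-factor-driven endothelial tube area in a mixed cell culture, no cutoff stated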). The conditions noted are these: VEGF-stimulated ADSC/ECFC co-culture, at 10 µM, stronger effect = higher value.
A short description of assay [5]: GLP1 release stimulators, primary, NCI-H716, NPC library (AID 1117341;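 active = compound raises GLP1 secretion from the human gut endocrine cells, with no numeric limit stated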; note: reference of the scale not given here). The conditions noted are these: NCI-H716 cells, at 10 µM, stronger effect = higher value.
Assay [6] can be described thus: HCT116 colon cancer cell growth inhibition, primary screen, CellTiter-Glo luminescence, NPC library (AID 1117342;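 active = compounds that lower survival of HCT116 colon cancer cells in the luminescence readout, no numeric limit stated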). The conditions noted are these: at 20 µM (top of the series).
Assay [7] in a line: reduced SW480 viability measured with CellTiter-Glo, NPC library, primary (AID 1117343;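 active = compounds that lower viability of the colon cancer cells in the luminescence readout, with no numeric limit stated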). The following applies: CellTiter-Glo luminescence; at 20 µM (top of the series).
Assay [8] is described as follows: NPC library primary testing for decreased DLD-1 cell viability via CellTiter-Glo (AID 1117346;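 active = compounds that lower survival of DLD-1 colon cancer cells in the luminescence readout, no cutoff given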). The conditions noted are these: DLD-1 viability, CellTiter-Glo luminescence; at 20 µM (top of the series).

With `Cc1cccc(C)c1OCC(=O)N[C@@H](Cc1ccccc1)[C@@H](O)C[C@H](Cc1ccccc1)NC(=O)[C@H](C(C)C)N1CCCNC1=O`, the nuclear beta-catenin stimulation in assay [1] (at 10 µM) was 2% (inactive); in assay [1] (stimulation, at 2 µM) it was -0.1%. For the same compound, the insulin secretion stimulation in assay [2] was 2.4% (inactive). Further, in assay [3], the viability decrease is 67.4% (active). Besides, the tube area decrease in assay [4] was 2% (inactive). The GLP1 secretion stimulation in assay [5] was 1.5% (inactive). For the same compound, the inhibition of viability in assay [6] is 43.5% (inactive). For the same compound, the viability decrease (inhibition) is 80.2% (active) in assay [7] and 73.5% (active) in assay [8].
Regarding `c1ccc2[nH]ccc2c1`, the nuclear beta-catenin stimulation is 0.4% (inactive) in assay [1] (at 10 µM) and 3% in assay [1] (stimulation, at 2 µM). In addition, in assay [2], the insulin secretion stimulation was -2.8% (inactive). Also, the viability decrease in assay [3] is -4.45% (inactive). The tube area decrease in assay [4] was 10.7% (inactive). For the same compound, the GLP1 secretion stimulation in assay [5] is 1.9% (inactive). The inhibition of viability in assay [6] was -34.9% (inactive). For the same compound, the results for the viability decrease (inhibition) in assay [7] and in assay [8] were 23.7% (inactive) and 6.25% (inactive), respectively.
For the compound `CN1CCC(N(Cc2cccs2)c2ccccc2)CC1`, the nuclear beta-catenin stimulation in assay [1] (at 10 µM) is -0.3% (inactive); in assay [1] (stimulation, at 2 µM), 5.8%. In assay [2], the insulin secretion stimulation is 26.2% (active). Further, the viability decrease in assay [3] was 53.9% (active). Moreover, the tube area decrease in assay [4] was -3.7% (inactive). For the same compound, the GLP1 secretion stimulation in assay [5] is 10% (inactive). For the same compound, the inhibition of viability in assay [6] was 49.3% (inactive). Moreover, the viability decrease (inhibition) in assay [7] is 72.8% (active); in assay [8], 13.1% (inactive).
Turning to `CCCCNc1ccc(C(=O)OCCN(CC)CC)cc1`, the nuclear beta-catenin stimulation in assay [1] (at 10 µM) is 4% (inactive); in assay [1] (stimulation, at 2 µM), 1.7%. Further, in assay [2], the insulin secretion stimulation is 7.25% (inactive). The viability decrease in assay [3] is 50.2% (active). Further, the tube area decrease in assay [4] was 19.5% (inactive). For the same compound, in assay [5], the GLP1 secretion stimulation is 3.7% (inactive). Moreover, the inhibition of viability in assay [6] was 81.8% (active). In addition, the viability decrease (inhibition) is 60.6% (active) in assay [7] and 88.7% (active) in assay [8].
As for `CCOC(CN1CCN(CC(C)C(=O)c2ccccc2)CC1)c1ccccc1` (stereo not drawn), the nuclear beta-catenin stimulation was 2.2% (inactive) in assay [1] (at 10 µM) and -0.1% in assay [1] (stimulation, at 2 µM). The insulin secretion stimulation in assay [2] is 5% (inactive). Moreover, the viability decrease in assay [3] was -4.9% (inactive). Further, the tube area decrease in assay [4] is 14% (inactive). The GLP1 secretion stimulation in assay [5] is -1.8% (inactive). The inhibition of viability in assay [6] was 21.2% (inactive). In addition, the viability decrease (inhibition) in assay [7] was 0.6% (inactive); in assay [8], -4.9% (inactive).
`Cc1c(Cn2ccnc2)c2ccccc2n1CCC(=O)O`: the nuclear beta-catenin stimulation in assay [1] (at 10 µM) is 0.7% (inactive); in assay [1] (stimulation, at 2 µM) it was 2.7%. Also, the insulin secretion stimulation in assay [2] was -0.1% (inactive). The viability decrease in assay [3] is 108% (active). Also, the tube area decrease in assay [4] is -6.9% (inactive). The GLP1 secretion stimulation in assay [5] was -1.3% (inactive). Also, the inhibition of viability in assay [6] was 103% (active). Moreover, the results for the viability decrease (inhibition) in assay [7] and in assay [8] were 79.6% (active) and 60.9% (active), respectively.
Consider `CC(C)(Cc1c[nH]c2ccccc12)NCC(O)COc1ccccc1C#N` (stereo not drawn), for which the nuclear beta-catenin stimulation in assay [1] (at 10 µM) is 0.2% (inactive); in assay [1] (stimulation, at 2 µM) it was 0%. The insulin secretion stimulation in assay [2] was 44.5% (active). Besides, the viability decrease in assay [3] was 84.6% (active). For the same compound, the tube area decrease in assay [4] was 12.6% (inactive). In addition, in assay [5], the GLP1 secretion stimulation was 3.9% (inactive). Moreover, the inhibition of viability in assay [6] is 87% (active). The viability decrease (inhibition) in assay [7] is 109% (active); in assay [8], 49.7% (inactive).
Regarding `COc1ccc2nc(NC(=O)Nc3ccccc3)sc2c1`, the nuclear beta-catenin stimulation in assay [1] (at 10 µM) is 0.5% (inactive); in assay [1] (stimulation, at 2 µM), 0%. Moreover, the insulin secretion stimulation in assay [2] was 1.3% (inactive). In assay [3], the viability decrease is 11.7% (inactive). Also, in assay [4], the tube area decrease is 2.4% (inactive). The GLP1 secretion stimulation in assay [5] is -1.4% (inactive). For the same compound, the inhibition of viability in assay [6] was 43% (inactive). Moreover, the viability decrease (inhibition) in assay [7] was -1.6% (inactive); in assay [8] it was 24% (inactive).
With `C[C@@H]1CCN(C(=O)[C@H](CCCN=C(N)N)NS(=O)(=O)c2cccc3c2NC[C@H](C)C3)[C@@H](C(=O)O)C1`, the nuclear beta-catenin stimulation in assay [1] (at 10 µM) is 0.3% (inactive); in assay [1] (stimulation, at 2 µM) it was -0.5%. For the same compound, the insulin secretion stimulation in assay [2] was 1.35% (inactive). Also, the viability decrease in assay [3] is -9.7% (inactive). In addition, the tube area decrease in assay [4] was -5.4% (inactive). For the same compound, the GLP1 secretion stimulation in assay [5] was 1.4% (inactive). For the same compound, the inhibition of viability in assay [6] was -3% (inactive). Moreover, the viability decrease (inhibition) in assay [7] is -23.6% (inactive); in assay [8], 0.9% (inactive).
For the compound `CCCCC(CC)CNC(=O)CC(C)OC(=O)CCC(=O)O` (stereo not drawn), the nuclear beta-catenin stimulation in assay [1] (at 10 µM) was -1.8% (inactive); in assay [1] (stimulation, at 2 µM), -0.8%. Besides, in assay [2], the insulin secretion stimulation is 4% (inactive). The viability decrease in assay [3] is -11.7% (inactive). Further, the tube area decrease in assay [4] is 0.6% (inactive). The GLP1 secretion stimulation in assay [5] is -1% (inactive). For the same compound, the inhibition of viability in assay [6] is 4.5% (inactive). Also, the viability decrease (inhibition) in assay [7] was 4.5% (inactive); in assay [8], -7.8% (inactive).
On to `O=C(CO)[C@@H](O)[C@H](O)[C@@H](O)C(=O)O`, for which the nuclear beta-catenin stimulation in assay [1] (at 10 µM) was -2.6% (inactive); in assay [1] (stimulation, at 2 µM), -0.9%. Further, in assay [2], the insulin secretion stimulation was 0.7% (inactive). Moreover, the viability decrease in assay [3] is -2.4% (inactive). Moreover, in assay [4], the tube area decrease is -0.1% (inactive). In assay [5], the GLP1 secretion stimulation is -5.4% (inactive). For the same compound, the inhibition of viability in assay [6] was 2.2% (inactive). In addition, the results for the viability decrease (inhibition) in assay [7] and in assay [8] were 0.3% (inactive) and -3.1% (inactive), respectively.
In the case of `COc1cc(NS(=O)(=O)c2ccc(N)cc2)nc(C)n1`, the nuclear beta-catenin stimulation is 1.1% (inactive) in assay [1] (at 10 µM) and 10.1% in assay [1] (stimulation, at 2 µM). Besides, the insulin secretion stimulation in assay [2] is 2.8% (inactive). For the same compound, the viability decrease in assay [3] is -0.6% (inactive). Moreover, the tube area decrease in assay [4] was -13% (inactive). Moreover, the GLP1 secretion stimulation in assay [5] was 1% (inactive). The inhibition of viability in assay [6] was -4.3% (inactive). Besides, the viability decrease (inhibition) in assay [7] is -9% (inactive); in assay [8] it was 6.1% (inactive).
